Sampled rows, rich in hits. Any-hit rate of the full collection: about 3.1%.
14-3-3 Bad inh – disrupts binding of bovine 14-3-3 zeta to phospho-Bad peptide | P63103 | TR-FRET 14-3-3zeta/Dy647-pBad peptide displacement, 1 h | inhibition, % at 21.7 µM | hit rate 0.71% among 220,000 | AID 781;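 active = inhibition above about 70%, limit read from the data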
Mcl-1 Bim block – disrupts Bim peptide binding to human Mcl-1. hit rate 0.1% among 190,000. inhibition, % at 10 µM. Bead-based flow cytometry, Bim peptide-Mcl-1 binding. Q07820. AID 1009; in the data active = inhibition above about 40%
Target sequence (Q07820 whole entry, looked up): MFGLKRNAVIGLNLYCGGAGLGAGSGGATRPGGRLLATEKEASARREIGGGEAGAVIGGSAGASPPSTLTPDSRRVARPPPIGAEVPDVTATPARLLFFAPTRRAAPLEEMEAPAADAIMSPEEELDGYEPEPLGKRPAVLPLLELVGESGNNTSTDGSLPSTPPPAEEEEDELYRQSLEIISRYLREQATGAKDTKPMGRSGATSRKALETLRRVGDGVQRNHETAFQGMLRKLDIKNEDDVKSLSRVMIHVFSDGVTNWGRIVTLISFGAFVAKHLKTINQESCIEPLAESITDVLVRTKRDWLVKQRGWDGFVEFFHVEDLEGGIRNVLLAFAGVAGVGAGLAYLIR
Mcl1 Noxa PPI – Mcl-1/Noxa interaction inhibition; Q07820; TR-FRET Mcl-1/Noxa peptide binding, 2 h; inhibition, % at 21.7 µM; hit rate 1.5% among 220,000; AID 1022;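 active = compounds that cut the protein-peptide binding signal by more than 50% relative to plate controls in a single-dose test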;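 also: His-tagged Mcl-1 with rhodamine Noxa BH3 peptide and terbium anti-His antibody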
Mcl1-Bid inh – disrupts binding of human Mcl-1 to Bid peptide; TR-FRET Mcl-1/Bid-Dy647 peptide binding, 1536-well; inhibition, % at 21.7 µM; hit rate 0.97% among 220,000;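 active = compounds that cut the binding signal by more than half at the single screening dose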;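 also: His-tagged Mcl-1 with europium anti-His antibody binding Bid BH3 peptide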
p47phox inh – inhibitors of human p47phox binding | P14598 | p47phox/p22phox peptide binding, fluorescence polarization, 2 h | inhibition, % at 24.7 µM | hit rate 0.53% among 220,000 | AID 1274;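 active = inhibition above about 30%, limit read from the data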
Numbers stand for hits; - = inactive; . = no result given; ! = a repeat was not active; [ ] = remark or other dose.

SMILES | 14-3-3 Bad inh | Mcl-1 Bim block | Mcl1 Noxa PPI | Mcl1-Bid inh | p47phox inh
C/C(=N\NC(=S)Nc1cc(S(=O)(=O)N2CCOCC2)ccc1Cl)c1ccccc1F | - | - | - | - | -
COC(=O)C1=C(C(=O)OC)C(c2ccc(OC)c(OC)c2)c2sc(=O)[nH]c2S1 (stereo not drawn) | - | - | - | - | -
COc1ccc(/C=C2\SC(=O)NC2=S)cc1OC | - | - | 64 | - | -
CC[N+]1=CN(c2ccccc2)C(C)=CC1(C)C | 82[fluorescence artefact?] | - | - | - | -
CC(C)(C)c1ccc(C(=O)CSc2n[nH]c(=O)[nH]c2=O)cc1 | - | - | - | - | -
O=C(NCc1ccco1)c1cccc(Nc2nc3ccc(Br)cc3[nH]2)c1 | - | - | - | - | -
Cc1nc(SCC(=O)NC(C)(C#N)C2CC2)c2c(-c3cccs3)csc2n1 (stereo not drawn) | - | - | - | - | -
COc1ccc(NC(=O)c2cc([N+](=O)[O-])ccc2O)cc1 | - | - | - | - | -
NS(=O)(=O)c1ccc(N/N=C/c2ccc(O)c(O)c2O)c([N+](=O)[O-])c1 | 89.0 | . | - | 95.4 | -
COc1ccc(NC(=O)CSc2nc(NS(=O)(=O)c3ccccc3)cc(=O)[nH]2)cc1 | 75 | - | - | - | -
O=S(=O)(c1ccccc1)N(CC(O)COc1ccccc1)c1ccccc1 (stereo not drawn) | - | . | - | - | -
CCCOC(=O)CSc1nnc(-c2cc(OC)c(OC)c(OC)c2)o1 | - | - | - | - | -
CC(=O)c1csc(-c2ccccc2)n1 | - | - | - | - | -
Cc1cc(C)c(N)c(C(=O)O)c1 | - | . | - | 61.0 | -
COc1cc(NS(=O)(=O)c2ccc(N/C=C\C(=O)c3ccc(F)cc3)cc2)nc(OC)n1 | - | - | - | - | -
CCc1cc(C(N)=S)ccn1 | - | - | 53.1 | - | -
O=[N+]([O-])C1=CC=C2C(=NC3(CCCCC3)N2O)C1=NCCc1ccccc1 | - | - | - | - | 130
CCc1ccc(CNCCSc2nnnn2C)cc1 | - | - | - | - | -
O=C(Nc1ccc(O)c(C(=O)O)c1)Oc1ccccc1 | - | . | - | - | -
CC(=O)N1CCC(N(CCN2CCOCC2)C(=S)Nc2c(C)cccc2C)CC1 | - | - | - | - | -
N/C(=N\O)C1COc2ccccc2O1 (stereo not drawn) | 84 | - | - | - | -
COCCCNCCCOc1ccc(C(C)(C)c2ccccc2)cc1 | - | - | - | - | -
Cc1ccc(-c2cc(C(=O)Nc3ccc(S(=O)(=O)Nc4nccs4)cc3)c3ccccc3n2)c(C)c1 | - | - | - | - | -
O=C(NCc1ccccn1)c1ccc([N+](=O)[O-])cc1 | - | - | - | - | -
O=C(CSc1nc(NS(=O)(=O)c2ccccc2)cc(=O)[nH]1)Nc1ccc(Cl)cc1 | - | - | - | - | -
SMILES | 14-3-3 Bad inh | Mcl-1 Bim block | Mcl1 Noxa PPI | Mcl1-Bid inh | p47phox inh
Cc1cc(C)c2nc3sc(C(=O)N4CCOCC4)c(N)c3cc2c1 | - | . | 65.2 | - | -
COc1nc(OC)nc(N2CCC(C(=O)NCc3cccs3)CC2)n1 | 84.1 | - | - | - | -
c1csc(CNCCCN2CCOCC2)c1 | - | - | - | - | -
CCCNc1nc(C)cc(-c2cc(-c3ccc(Cl)cc3)on2)n1 | - | . | - | - | -
CN1CCN(CCCN2c3ccccc3Sc3ccc(Cl)cc32)CC1 | - | - | 77.2 | - | 109.9!
Cc1occc1C(=O)NNC(=O)NC12CC3CC(CC(C3)C1)C2 | - | - | - | - | 36
CCCCC(Sc1nc(N)c(NC(=O)c2ccc(OC)cc2)c(=O)[nH]1)C(=O)O (stereo not drawn) | - | - | - | - | -
O=S(=O)(NCc1ccccc1)c1cccc(S(=O)(=O)N2CCOCC2)c1 | - | - | - | 81.3 | -
Cc1cccc(-c2nsc(SCC(=O)NCC3CCCO3)n2)c1 (stereo not drawn) | - | - | - | - | -
O=C(COC(=O)c1ccc(NS(=O)(=O)c2cccs2)cc1)NCc1ccco1 | - | . | 107.4 | - | -
Cc1ccc(-n2c(C)cc(C3N=C(N)Nc4nc5ccccc5n43)c2C)c(C)c1 (stereo not drawn) | - | - | - | - | 30.1
NS(=O)(=O)c1ccc(N/N=C/c2ccc(O)cc2O)c([N+](=O)[O-])c1 | - | . | - | - | -
Cc1ccc(-c2nnc(-c3ccccc3)o2)cc1 | - | - | - | - | -
CCc1nn2cc(C(=O)c3ccccc3O)cnc2c1-c1ccc(F)cc1 | - | - | - | - | -

Screens from PubChem.
